The values below come from PubChem BioAssay (NCI).

Common to all, as to assay: NCI-60 one-dose screen, 48 h (100 = growth as untreated, 0 = no growth, -100 = all killed)
What all share (conditions): 10 µM unless noted

In test [1] the test system is SK-MEL-2 melanoma.
Test [2] deals with EKVX NSCLC.
Test [3] concerns SN12C renal.
Test [4] relates to UO-31 renal.
For test [5], the system named is TK-10 renal.
Test [6] relates to ACHN renal.
Test [7] has as its system CAKI-1 renal.
Test [8] deals with A498 renal.
For test [9], the system named is CCRF-CEM leukemia.
Test [10] concerns MOLT-4 leukemia.

This is part of a sample that, as a whole, favours compounds with a hit. Of some 83,000 tested, about 20% had one in any assay.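 Treatment: one concentration, 48 hours, 96-well format. Scoring: percent growth, with anything below 10 considered active.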 A number with no mark means an inactive call. Activity calls are given as the source filed them.

With `COC(=O)c1cc(-c2ccc(S(C)(=O)=O)cc2)[nH]c1N/N=C/c1c(Cl)cccc1Cl`, the growth is -18.8% (active) in test [1]; 42.2% in test [2]; 39.4% in test [3]; 22.5% in [4]; 19.2% in [5]; 53.7% in test [6]. Also, the growth in test [7] was 30.3%; in test [8] it was -22.5% (active); in test [9], 1.59% (active); in test [10], 6.05% (active).

Turning to `Cc1ccc(C2=Nc3c(N)ncnc3NC(c3ccc4c(c3)OCO4)C2)cc1` (stereo not given), the growth in test [1] is 61.8%; in [2], 83.2%; in test [3], 96.8%; in test [4], 60.9%; in test [5] it was 84.5%; in [6], 74.3%. In addition, the growth is 56.6% in test [7], 55.4% in [8], -39.4% (active) in [9] and 49.3% in [10].

Consider `Cc1ccc(/C=N/Nc2nc(Nc3ccccc3)nc(-n3nc(C)cc3C)n2)cc1`, for which the growth in [1] is 32.6%; in test [2], 27.3%; in test [3], 48.9%; in test [4], 20.1%; in test [5], 3.47% (active); in test [6], 35.5%. The growth was -21.1% (active) in test [7], 58.5% in test [8], 41% in [9] and 42.3% in [10].

For the compound `Nc1ncnc2c1N=C(c1ccc(Cl)cc1)CC(c1ccc3c(c1)OCO3)N2` (stereo not given), the growth is 52% in test [1]; 94.6% in [2]; 97.2% in test [3]; 80.5% in test [4]; 111% in [5]; 87.6% in test [6]. For the same compound, the growth in test [7] was 84.1%; in test [8], 99.5%; in test [9] it was -54.1% (active); in test [10], 71.5%.

For `CC(C)c1ccc(COCc2cc(CN3CCCC3)c(O)c3ncccc23)cc1`, the growth in [1] was -23.9% (active); in test [2], 33.4%; in [3] it was 13.4%; in [4], -10.6% (active); in [5], 4.79% (active); in test [6], 6.16% (active). The growth in test [7] is 3.91% (active); in [8], 0.55% (active); in [9] it was 1.53% (active); in test [10], -5.7% (active).

For the compound `O=C(COc1ccc(-c2nc3ccccc3[nH]2)cc1)N=Nc1c(O)[nH]c2ccc(Cl)cc12`, the growth in [1] was 107%; in test [2], 95.7%; in [3], 83.9%; in [4], 93.9%; in [5] it was 88.2%; in [6], 97.6%. Moreover, the growth in [7] was 93.9%; in [8] it was 89.8%; in test [9], 27.6%; in test [10], 22.9%.

Turning to `CCN1CC(=O)N(/N=C2\C(=O)Nc3ccccc32)C1=S`, the growth is 92.7% in test [1]; 80.8% in [2]; 86.1% in [3]; 60.5% in test [4]; 105% in test [5]; 76.9% in test [6]. Besides, the growth in test [7] was 59%; in [8] it was 82.4%; in test [9] it was 102%; in [10], 98%.

Take `O=S(=O)(Nc1ccccc1)c1ccc(C2CC3(Cl)C(Cl)=C(Cl)C2(Cl)C3(Cl)Cl)cc1` (stereo not given): the growth is 74.1% in [1]; 36.3% in [2]; -18.5% (active) in [3]; 26.7% in test [4]; 66.2% in test [5]; 40% in test [6]. The growth in [7] was -19.8% (active); in [8], 62.4%; in test [9], 47.6%; in test [10], 30%.

Regarding `CCN(CC)CCOc1ccc(C(=C(C)c2ccc(Cl)cc2)c2ccc(OCCN(CC)CC)cc2)cc1`, the growth was -60.2% (active) in test [1]; 26.1% in test [2]; -83.7% (active) in test [3]; -92.8% (active) in [4]; -87.2% (active) in test [5]; -88.3% (active) in [6]. The growth in [7] was -95.7% (active); in [8], 7.66% (active); in test [9], -62.8% (active); in test [10], -64.2% (active).

With `COc1cc(/C=C\c2cc(/C=C\c3ccc(O)c(OC)c3)n(C(=O)COc3ccc(Cl)cc3Cl)n2)ccc1O`, the growth in test [1] was -4.36% (active); in test [2], 38.4%; in test [3], 8.09% (active); in test [4], 8.72% (active); in test [5] it was 20.5%; in test [6], 18.7%. In addition, the growth in test [7] is 14.8%; in test [8], 17.6%; in test [9] it was 4.35% (active); in test [10], -0.332% (active).

On to `Nc1c(C(=O)Nc2ccccc2Cl)sc2nc3c(cc12)C(O)CCC3` (stereo not given), for which the growth was 36.5% in [1]; 40.7% in [2]; 59.7% in [3]; 56.9% in test [4]; 45.8% in test [5]; 57.1% in test [6]. For the same compound, the growth in [7] is 49.6%; in test [8], 18%; in [9] it was 17.7%; in [10] it was 38.9%.

Take `CCCCCCNC(=O)Oc1ccc(/C(=C(/C)Cc2ccc(OC)cc2)c2ccc(OCCCN(C)C)cc2)cc1`: the growth is 26.9% in test [1]; 83% in [2]; 45.8% in [3]; 0.897% (active) in test [4]; 51.3% in test [5]; 37% in [6]. For the same compound, the growth in test [7] was 44.5%; in test [8], 97.3%; in [9], -2.26% (active); in test [10], -12.3% (active).

For `CCCCNC(=O)Oc1ccc(/C(=C(/CC)Cc2ccccc2)c2ccc(OCCN3CCCCCC3)cc2)cc1`, the growth in test [1] is 84.9%; in test [2], 59.2%; in [3] it was 25.8%; in [4] it was 35.2%; in [5], 92.4%; in test [6], 66.4%. The growth is 72.1% in [7], 72% in test [8], 5.36% (active) in test [9] and 2.34% (active) in [10].

Take `O=C(Nc1nn(-c2ccc(Cl)cc2Cl)nc1-c1ccccc1)c1ccccc1`: the growth in test [1] was 106%; in [2], 113%; in test [3], 98.9%; in test [4], 67.6%; in [5] it was 117%; in test [6] it was 94.8%. In addition, the growth is 85.1% in [7], 116% in test [8], 95.9% in [9] and 83.5% in test [10].

Turning to `O=C(N/N=C/c1ccc(F)cc1)c1ccc(C(F)(F)F)nc1Nc1cccc(C(F)(F)F)c1`, the growth in [1] was -29.1% (active); in test [2] it was 4.22% (active); in test [3] it was -12.1% (active); in [4], -18.4% (active); in test [5] it was 3.93% (active); in [6], -3.72% (active). Moreover, the growth was -7.66% (active) in test [7], -1.26% (active) in test [8], 0.801% (active) in [9] and -20.3% (active) in [10].

Regarding `CN([O-])c1nc(N(C)[O-])nc(N2CCOCC2)n1.CN([O-])c1nc(N(C)[OH2+])nc(N2CCOCC2)n1.[Fe+3]`, the growth in test [1] was 84.9% [100 µM]; in [2], 14.5% [100 µM]; in test [3], 99.9% [100 µM]; in test [4], 72.3% [100 µM]; in test [5] it was 110% [100 µM]; in test [6], 82.8% [100 µM]. Also, the growth in test [7] is 85.8% [100 µM]; in test [8], 109% [100 µM]; in test [9], 11.7% [100 µM]; in [10], 30.3% [100 µM].

Consider `O=C(O)/C(=C\c1ccc(Cl)cc1)c1ccc(Cl)cc1`, for which the growth in test [1] was 90.3%; in [2] it was 94.3%; in [3], 90.4%; in test [4], 77.7%; in test [5], 106%; in test [6], 95.2%. The growth in test [7] is 70.8%; in test [8], 94.9%; in [9], 96.5%; in test [10], 50%.

Turning to `CCc1nc2c(=O)[nH]cnc2o1`, the growth was 113% in test [1]; 104% in test [2]; 109% in test [3]; 75.7% in test [4]; 108% in test [5]; 105% in test [6]. Besides, the growth in test [7] was 100%; in test [8], 102%; in test [9], 108%; in test [10], 108%.

Take `Cc1ccc(S(=O)(=O)N2CCCC2CO)cc1` (stereo not given): the growth in test [1] was 96.3%; in test [2], 101%; in test [3] it was 101%; in [4], 94.2%; in test [5], 101%; in test [6] it was 89.3%. Also, the growth is 85.6% in test [7], 65.7% in test [8], 68.5% in test [9] and 98.8% in test [10].

With `O=C(Cn1c(-c2ccc([N+](=O)[O-])cc2)nc2ccccc21)NNC(=O)c1cccnc1`, the growth in test [1] was 103%; in [2], 73.2%; in test [3], 78.9%; in test [4], 65.6%; in test [5], 126%; in test [6], 84.4%. For the same compound, the growth in [7] is 71.2%; in test [8], 65.1%; in test [9], 75.6%; in [10], 79.3%.

Take `N#Cc1cnc(NCCc2ccncc2)nc1-n1cnc2ccccc21`: the growth was 34.6% in test [1]; 72.6% in test [2]; 65.1% in test [3]; 33.3% in [4]; 20.4% in test [5]; 26.1% in test [6]. Also, the growth is 8.54% (active) in test [7], 29.6% in test [8], 77.2% in [9] and 47.3% in test [10].

As to `CCNC(=O)c1[nH]cc(-c2ccccc2)c1-c1cc(OC)c2c(c1OC)OCO2`, the growth in test [1] was 99.9%; in test [2] it was 96.9%; in test [3] it was 98.7%; in [4], 76%; in test [5], 106%; in test [6], 99.1%. In addition, the growth in [7] is 74.7%; in [8], 77.1%; in [9], 101%; in test [10] it was 98.9%.

Consider `Cc1oc(-c2ccc(Cl)cc2)nc1/C=C/C(=O)c1ccccc1`, for which the growth was 100% in [1]; 95% in test [2]; 95.6% in test [3]; 83.9% in test [4]; 122% in test [5]; 101% in test [6]. The growth was 91.9% in test [7], 101% in [8], 97% in test [9] and 92.3% in test [10].

Consider `CSc1nnc(-c2cnn3c2NC(c2ccccc2)C3)n1-c1ccc(C(F)(F)F)cc1` (stereo not given), for which the growth is 50.2% in [1]; 56% in [2]; 78.5% in test [3]; 53.7% in test [4]; 70.6% in test [5]; 52.3% in test [6]. Moreover, the growth was 32% in [7], 46.8% in test [8], 48% in test [9] and 41.9% in [10].

With `CCN(CC)CCCN1C(=O)c2c(c(C)c3c(oc4cc(O)ccc43)c2C)C1=O`, the growth was 98% in [1]; 108% in test [2]; -75% (active) in test [3]; 90.8% in test [4]; 112% in test [5]; 51.5% in test [6]. For the same compound, the growth is -81% (active) in test [7], 104% in test [8], -6.12% (active) in test [9] and -5.26% (active) in [10].

`CC(=O)c1cc(O)c2ccccc2c1O`: the growth in test [1] was 103%; in test [2], 78.9%; in test [3] it was 105%; in [4], 67%; in [5] it was 148%; in [6], 85.1%. In addition, the growth in test [7] was 85.7%; in test [8] it was 133%; in test [9], -10.5% (active); in [10] it was 107%.

Turning to `CN1CCN(c2ccc(NC(=O)c3nc4ccc5[nH]ncc5c4c4c3CCCC4)cc2C(F)(F)F)CC1`, the growth in [1] is 88.2%; in test [2] it was 88.2%; in [3] it was 32.6%; in test [4], 64.3%; in test [5] it was 109%; in test [6], 15.2%. Also, the growth in test [7] was 19.4%; in test [8], 82.4%; in [9], 5.81% (active); in test [10] it was 36.1%.
